Test results taken from PubChem BioAssay AID463173 (ICCB-Longwood Screening Facility, Harvard Medical School, 2010).
Among all 52,000 compounds or so, about 4,300 (8.3%) were called active. Rule as the data show it: active = survival mostly below about 52% (no sharp cut-off); inactive = mostly above about 56%. Only a selection was taken, and actives are over-represented in it overall.

The compounds below were run on DeltatarO mutant (assay: S. aureus survival, RN4220 and DeltatarO strains – OD600, teichoic acid synthesis inhibitors, primary screen (AID 463173)). Conditions: S. aureus RN4220 wild type/DeltatarO growth, OD600, 18 h, active compounds read low, screened at 18.75 µg/mL (by protocol).
`O=C(Nc1cccc(C(F)(F)F)c1)c1ccc(F)c(S(=O)(=O)N2CCc3ccccc3C2)c1` was tested, and the survival was 91% (inactive).
`COC(=O)c1cc(OC)c(OC)cc1NC(=O)c1ccc2c(c1)CCN2S(C)(=O)=O` was tested, and the survival was 37% (active).
`CCN1C(C(=O)c2ccccc2)=C(OC(=O)c2ccc(OC)cc2)c2ccccc2S1(=O)=O` was tested, and the survival was 46% (active).
For `CCOC(=O)c1c(NC(=O)c2ccc(F)cc2)sc2c1CCC(CC)C2` (stereo unspecified), the survival was 9% (active).
`Cc1ccc(C(=O)Nc2cc(-c3nc4ncccc4o3)ccc2C)c(C)c1` was tested, and the survival was 98% (inactive).
For `COc1cccc(CN(C(=O)c2oc3ccccc3c2C)C2CCS(=O)(=O)C2)c1` (stereo unspecified), the survival was 69% (inactive).
For `CC1CCCN(S(=O)(=O)c2cc(C(=O)NCCc3ccccc3)n(C)c2)C1` (stereo unspecified), the survival was 73% (inactive).
With `COc1c(C)cccc1C(=O)Nc1ccc(-c2nc3ccccc3s2)c(Cl)c1` the survival was 68% (inactive).
For `O=S(=O)(c1ccc(F)cc1)N(Cc1nc(-c2ccc(Cl)cc2)no1)C1CCCCC1`, the survival was 76% (inactive).
In the case of `CCC(=O)Nc1ccccc1-c1nc2ccccc2n(CC(=O)Nc2ccc(C)c(C)c2)c1=O`, the survival is reported as 47% (inactive).
With `CC(C)c1nn2c(=O)cc(COC(=O)CNC(=O)c3ccccc3Cl)nc2s1` the survival was 125% (inactive).
For `CC(C)NC(=O)CCn1c(SCc2c(F)cccc2Cl)nc2c(sc3ccccc32)c1=O`, the survival was 67% (inactive).
`CC1CCc2sc3ncnc(NCCCN(C)C)c3c2C1` (stereo unspecified) was tested, and the survival was 117% (inactive).
With `CCOC(=O)c1cccc(NC(=O)CSc2nc3cc4ccccc4cc3[nH]2)c1` the survival was 36% (active).
With `CCOc1ccc2c(c1)c(=O)c(C(=O)c1ccc3c(c1)OCO3)cn2Cc1ccc(F)cc1` the survival was 98% (inactive).
With `O=C(CCn1cnc2ccccc2c1=O)NCc1ccccc1Cl` the survival was 77% (inactive).
For `CCOc1ccccc1N1CCN(S(=O)(=O)c2ccc(C3CCCCC3)cc2)CC1`, the survival was 50% (inactive).
In the case of `CCC(C)Sc1oc(-c2ccco2)nc1S(=O)(=O)c1ccc(C)cc1` (stereo unspecified), the survival is reported as 18% (active).
In the case of `CCOC(=O)N1CCc2c(sc(NCc3ccc(N(CC)CC)cc3)c2C(=O)Nc2cc(OC)ccc2OC)C1`, the survival is reported as 71% (inactive).
With `COc1ccc(-c2nc(SCC(=O)NC3CCCC3)c(-c3ccc(OC)cc3)[nH]2)cc1` the survival was 71% (inactive).
In the case of `Cc1cccc(NC(=O)c2c(NC(=O)c3ccco3)sc3c2CCC(C(C)(C)C)C3)c1` (stereo unspecified), the survival is reported as 85% (inactive).
In the case of `Cc1ccc(NCc2ccccc2-c2nnc(-c3ccccc3Cl)o2)c(C)c1`, the survival is reported as 83% (inactive).
In the case of `CCC(Sc1nnc2c3ccccc3n(CC)c2n1)C(=O)Nc1ccc(NC(C)=O)cc1` (stereo unspecified), the survival is reported as 104% (inactive).
In the case of `COc1cccc(C(C(=O)NCc2ccccc2)N(C(=O)Cn2nnc3ccccc32)c2cccc(C(C)=O)c2)c1` (stereo unspecified), the survival is reported as 44% (active).
`Cc1ccc(NC(=O)Cn2nnc3sc(-c4ccccc4)cc3c2=O)cc1Cl` was tested, and the survival was 52% (inactive).
For `O=C(NCCCN1CCCCCC1)c1ccc2c(c1)sc1nc(-c3ccccc3)cn12`, the survival was 44% (active).
With `Nc1c(C(=O)NCc2ccc(Cl)cc2Cl)nnn1Cc1ccc(Br)cc1` the survival was 45% (active).
With `COc1ccc(-c2c3c(=O)n(C)c(=O)n(C)c3cn2-c2cccc(N)c2)cc1` the survival was 79% (inactive).
For `CC(C)COc1ccc(C(=O)Nc2cccc(-c3nc4ccccc4[nH]3)c2)cc1`, the survival was 43% (active).
`Cc1cc2c(cc1S(=O)(=O)Nc1cccc(C#N)c1)OCC(=O)N2` was tested, and the survival was 93% (inactive).
`O=C(Nc1ccc(OC(F)(F)F)cc1)c1noc2c1CCCC2` was tested, and the survival was 65% (inactive).
In the case of `CCN(Cc1ccccc1)C(=O)c1cc2c(=O)[nH]c3ccc(C)cc3c2s1`, the survival is reported as 49% (inactive).
With `COC(=O)c1ccc(-c2ccc(/C=N/NC(=O)CC3(C)OCCCO3)o2)cc1` the survival was 96% (inactive).
For `CCC(=O)NC1CCNCC1`, the survival was 76% (inactive).
For `Cc1c(C(=O)N(Cc2cccc(F)c2)C2CCS(=O)(=O)C2)oc2cc(Br)ccc12` (stereo unspecified), the survival was 63% (inactive).
`Cc1cc(C)c2c(c1)c(C)cc1nnc(SCC(=O)c3ccc(F)cc3)n12` was tested, and the survival was 63% (inactive).
In the case of `COC(=O)c1cc2sc(C)cc2n1Cc1nc(-c2ccc(C)cc2)oc1C`, the survival is reported as 109% (inactive).
`Cc1ccc(CNC(=O)CN2CCCN(Cc3ccc(F)cc3)S2(=O)=O)cc1` was tested, and the survival was 67% (inactive).
In the case of `O=S(=O)(NCc1ccco1)c1cccc(S(=O)(=O)N2CCCCC2)c1`, the survival is reported as 90% (inactive).
`Cc1ccc(CNC(=O)c2cc3c(s2)-c2ccccc2SC3)cc1` was tested, and the survival was 94% (inactive).
With `O=S(=O)(NCc1ccccc1)c1ccc(-c2cnc(C3CC3)o2)cc1` the survival was 71% (inactive).
For `Cc1ccc(Cl)cc1Nc1nn2c(=O)c3ccc(C(=O)NC4CCC(C)CC4)cc3nc2s1` (stereo unspecified), the survival was 100% (inactive).
In the case of `CC1(c2ccc(Cl)cc2Cl)OCC(Cn2cncn2)O1` (stereo unspecified), the survival is reported as 83% (inactive).
`CSc1ccc(CCNC(=O)CCn2c(=O)c3cccn3c3ccc(F)cc32)cc1` was tested, and the survival was 48% (inactive).
`Cc1ccccc1C(=O)Nc1nnc(S(=O)(=O)N2c3ccccc3CC2C)s1` (stereo unspecified) was tested, and the survival was 20% (active).
For `CCN(CC)CCCNC(=O)CN1N=C(c2ccccc2)CCC1=O`, the survival was 87% (inactive).
`CCc1ccc(C(=O)c2cn(CC(=O)Nc3ccc4c(c3)OCCO4)c3ccc(F)cc3c2=O)cc1` was tested, and the survival was 78% (inactive).
With `CCOc1ccc(/C=C(\C#N)c2nc(-c3cc4ccccc4oc3=O)cs2)c(OCC)c1` the survival was 81% (inactive).
In the case of `Cn1c(=O)c2c(ncn2CC(=O)Nc2cccc(C(F)(F)F)c2)n(C)c1=O`, the survival is reported as 71% (inactive).
For `CCN(C(=O)Cn1c(SCC(=O)NCc2ccccc2)nc2ccccc21)c1cccc(C)c1`, the survival was 65% (inactive).
In the case of `O=C1C2C3c4ccccc4C(c4ccccc43)C2C(=O)N1CN1CCOCC1` (stereo unspecified), the survival is reported as 78% (inactive).
For `CC(C)CCNC(=O)c1ccc2c(c1)N(Cc1cccc(Cl)c1)C(=O)c1ccccc1S2`, the survival was 83% (inactive).
With `CC(=O)N1CCc2cc(Br)cc(S(=O)(=O)CCC(=O)N3CCN(c4ccccc4Cl)CC3)c21` the survival was 61% (inactive).
With `Cc1ccc(-c2nn(CC(=O)NCc3ccccc3)c3c2cnc2ccc(F)cc23)cc1C` the survival was 75% (inactive).
In the case of `CCCN1C(=O)c2[nH]nc(-c3ccccc3O)c2C1c1cccc(OCc2ccccc2)c1` (stereo unspecified), the survival is reported as 8% (active).
With `CCOc1ccc(NC(=O)CSc2cn(CC(=O)N3CCCCCC3)c3ccccc23)cc1` the survival was 95% (inactive).
`Cc1ccc(CCNC(=O)CCn2nc(-c3ccc(C)cc3)ccc2=O)cc1` was tested, and the survival was 94% (inactive).
In the case of `CCCN(CCC)CN1C(=O)S/C(=C/c2ccc(N(CC)CC)cc2)C1=O`, the survival is reported as 68% (inactive).
`Cc1ccc(Cc2nc3ccccc3nc2SCC(=O)NCCC(C)C)cc1` was tested, and the survival was 112% (inactive).
For `CNc1nc2c(c(=O)[nH]c(=O)n2C)n1Cc1cccc2ccccc12`, the survival was 85% (inactive).
`COc1ccc(-c2noc(CN3CCN(c4cccc(Cl)c4)CC3)n2)cc1` was tested, and the survival was 13% (active).
`O=C(COCc1cc(-c2cccs2)on1)NCc1cccc(Cl)c1` was tested, and the survival was 117% (inactive).
For `COc1ccc(OC)c(NC(=O)C(C)n2c(=O)cc(C)c3c(C)nn(-c4ccccc4)c32)c1` (stereo unspecified), the survival was 94% (inactive).
In the case of `COc1cc(OC)c(NC(=O)N2CCC(CN3CCCC3)CC2)cc1Cl`, the survival is reported as 84% (inactive).
With `O=C(CCCCn1c(=O)c2ccccc2n(Cc2ccccc2F)c1=O)NCc1ccccc1Cl` the survival was 97% (active).
For `CCC1(c2csc(Nc3ccccc3C)n2)CCC(=O)O1` (stereo unspecified), the survival was 89% (inactive).
For `CCOc1ccccc1NC(=O)CCc1nc(-c2cccc(C)c2)no1`, the survival was 73% (inactive).
For `Cc1cc(C)cc(N2CC(c3nc(-c4cccc(Cl)c4)no3)CC2=O)c1` (stereo unspecified), the survival was 37% (active).
In the case of `COc1ccc(-c2noc(-c3ccc(NC(C)c4ccccc4)c([N+](=O)[O-])c3)n2)cc1OC` (stereo unspecified), the survival is reported as 65% (inactive).
For `Cc1nn(-c2ccc(Cl)cc2)c2nc(-c3cccnc3)cc(C(F)(F)F)c12`, the survival was 39% (active).
`Cc1ccc(S(=O)(=O)c2cc3cc(C(=O)Nc4ccc(C)cc4C)ccc3oc2=O)cc1` was tested, and the survival was 89% (inactive).
In the case of `CCc1ccc(-c2cn3c(n2)sc2cc(C(=O)NCCc4ccc(OC)cc4OC)ccc23)cc1`, the survival is reported as 59% (inactive).
In the case of `COc1ccc(N2CCOCC2)cc1`, the survival is reported as 89% (inactive).
For `CC(=O)Nc1ccc(NS(=O)(=O)c2c(C(=O)N3CCCCCC3)c(C)n(C)c2C)cc1`, the survival was 66% (inactive).
For `COC(=O)c1ccc(NC(=O)CC2C(=O)N(c3ccc(Cl)cc3)C(=O)N2Cc2ccco2)cc1` (stereo unspecified), the survival was 37% (active).
For `CCCC(=O)Nc1cccc(-c2nc3ncccc3o2)c1`, the survival was 66% (inactive).
For `CN(CCCNC(=O)c1cc2c(=O)n(C)c3ccccc3c2s1)Cc1ccccc1`, the survival was 94% (inactive).
In the case of `O=C(O)CSc1c[nH]c2ccccc12`, the survival is reported as 84% (inactive).
`COc1ccc(Cl)cc1Nc1ccc2cc(S(=O)(=O)N3CCCCC3)ccc2n1` was tested, and the survival was 83% (inactive).
`COc1cccc(OC)c1C(=O)NCCc1sc(-c2cccc(F)c2)nc1C` was tested, and the survival was 69% (inactive).
For `CCOc1ccc(NC(=O)CSc2nc3ccsc3c(=O)n2CC)cc1`, the survival was 89% (inactive).
In the case of `CCOC(=O)C(C)Sc1nc(-c2ccccc2Cl)cc(-c2ccccc2)c1C#N` (stereo unspecified), the survival is reported as 64% (inactive).
With `O=C(Nc1ccc2oc(-c3cccc4c(Br)cccc34)nc2c1)c1ccc(Br)cc1` the survival was 71% (inactive).
With `CC1CCC(NC(=O)c2ccc3c(c2)N(Cc2ccccc2)C(=O)c2ccccc2S3(=O)=O)CC1` (stereo unspecified) the survival was 115% (inactive).
With `Cc1cccc(CN2C(=O)c3ccccc3Sc3ccc(C(=O)N4CCCC4)cc32)c1` the survival was 83% (inactive).
With `CC(C(=O)NC1CC1)N1CCC(N2CCCCC2)CC1` (stereo unspecified) the survival was 98% (inactive).
With `CC(C)(C)C(=O)Nc1cc(-c2cccc(Br)c2)nn1-c1ccccc1` the survival was 81% (inactive).
For `CCOC(=O)c1c(NC(=O)c2cc(-c3ccc(OC)c(OC)c3)on2)sc(C)c1C`, the survival was 42% (active).
In the case of `Cc1ccc(S(=O)(=O)c2nc(-c3ccc(F)cc3)oc2SCC(=O)NC2CCCCC2)cc1`, the survival is reported as 149% (inactive).
With `CC1CCN(c2cc3c(cc2F)c(=O)c(S(=O)(=O)c2cccc(Cl)c2)cn3Cc2ccccc2)CC1` the survival was 80% (inactive).
`Cn1ncc2nc(SCC(=O)Nc3ccc(Br)cc3F)n(Cc3ccccc3)c(=O)c21` was tested, and the survival was 29% (active).
